How the values were obtained:
[1] = biological target: T1, Ephrin type-A receptor 3 (Homo sapiens) (UniProt P29320); conditions: at 10 µM
T1 sequence (whole entry): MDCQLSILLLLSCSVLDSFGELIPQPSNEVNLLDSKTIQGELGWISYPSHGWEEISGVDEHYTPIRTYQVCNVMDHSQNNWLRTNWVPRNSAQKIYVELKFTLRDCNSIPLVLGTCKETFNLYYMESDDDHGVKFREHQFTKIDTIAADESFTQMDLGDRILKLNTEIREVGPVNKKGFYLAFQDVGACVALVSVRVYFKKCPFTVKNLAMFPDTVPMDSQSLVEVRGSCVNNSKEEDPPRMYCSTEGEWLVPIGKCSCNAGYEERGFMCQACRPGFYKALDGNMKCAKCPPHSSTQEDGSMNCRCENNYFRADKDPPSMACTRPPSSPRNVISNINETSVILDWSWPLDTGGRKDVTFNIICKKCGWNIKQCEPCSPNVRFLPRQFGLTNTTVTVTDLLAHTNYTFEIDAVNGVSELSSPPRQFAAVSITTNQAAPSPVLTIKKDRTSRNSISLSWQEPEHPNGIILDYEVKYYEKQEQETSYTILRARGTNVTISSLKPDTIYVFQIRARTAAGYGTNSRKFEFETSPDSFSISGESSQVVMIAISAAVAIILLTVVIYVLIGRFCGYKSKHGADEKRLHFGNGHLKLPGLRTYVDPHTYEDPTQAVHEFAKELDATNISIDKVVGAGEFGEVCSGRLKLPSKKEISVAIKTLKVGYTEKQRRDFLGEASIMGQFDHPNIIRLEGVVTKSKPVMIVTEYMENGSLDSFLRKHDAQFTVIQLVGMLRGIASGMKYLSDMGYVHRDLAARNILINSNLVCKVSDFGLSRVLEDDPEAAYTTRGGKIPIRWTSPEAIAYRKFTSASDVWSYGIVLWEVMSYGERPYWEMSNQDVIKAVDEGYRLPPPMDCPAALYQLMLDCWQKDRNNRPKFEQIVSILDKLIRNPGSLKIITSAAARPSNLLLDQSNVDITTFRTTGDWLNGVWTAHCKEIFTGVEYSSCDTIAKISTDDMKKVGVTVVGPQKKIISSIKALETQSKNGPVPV

[2] = biological target: Ephrin type-A receptor 4 (Homo sapiens) (UniProt P54764); conditions: at 1 µM
Ephrin type-A receptor 4 (Homo sapiens), sequence (P54764 whole entry): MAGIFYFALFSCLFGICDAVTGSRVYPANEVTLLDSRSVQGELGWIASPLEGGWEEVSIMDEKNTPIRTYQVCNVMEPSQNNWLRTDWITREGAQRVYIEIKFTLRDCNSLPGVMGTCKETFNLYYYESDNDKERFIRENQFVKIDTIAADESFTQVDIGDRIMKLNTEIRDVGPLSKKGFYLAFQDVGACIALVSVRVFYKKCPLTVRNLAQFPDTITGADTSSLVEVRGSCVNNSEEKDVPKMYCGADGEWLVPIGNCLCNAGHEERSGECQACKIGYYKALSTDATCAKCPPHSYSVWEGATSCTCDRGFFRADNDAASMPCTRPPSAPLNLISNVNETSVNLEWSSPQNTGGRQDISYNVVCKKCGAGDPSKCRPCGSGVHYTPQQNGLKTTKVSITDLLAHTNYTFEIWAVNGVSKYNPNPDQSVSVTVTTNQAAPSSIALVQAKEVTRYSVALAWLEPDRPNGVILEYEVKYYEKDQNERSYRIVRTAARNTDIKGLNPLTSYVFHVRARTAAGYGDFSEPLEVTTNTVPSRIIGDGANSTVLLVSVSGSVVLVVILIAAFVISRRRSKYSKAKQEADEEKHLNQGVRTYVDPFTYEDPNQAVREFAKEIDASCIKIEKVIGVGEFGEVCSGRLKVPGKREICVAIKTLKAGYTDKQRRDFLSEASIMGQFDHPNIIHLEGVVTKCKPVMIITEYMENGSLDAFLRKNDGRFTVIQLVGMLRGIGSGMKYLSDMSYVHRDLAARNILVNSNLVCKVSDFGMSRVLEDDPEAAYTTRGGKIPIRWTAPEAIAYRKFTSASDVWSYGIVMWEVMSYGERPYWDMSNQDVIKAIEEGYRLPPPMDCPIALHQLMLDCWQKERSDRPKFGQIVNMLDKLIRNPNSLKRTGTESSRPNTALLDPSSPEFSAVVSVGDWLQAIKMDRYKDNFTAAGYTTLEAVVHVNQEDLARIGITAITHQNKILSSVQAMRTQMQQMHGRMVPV

[3] = biological target: Ephrin type-A receptor 4 (Homo sapiens) (UniProt P54764); conditions: at 10 µM
[4] = biological target: Ephrin type-A receptor 5 (Homo sapiens) (UniProt P54756); conditions: at 1 µM
Ephrin type-A receptor 5 (Homo sapiens), sequence (P54756 whole entry): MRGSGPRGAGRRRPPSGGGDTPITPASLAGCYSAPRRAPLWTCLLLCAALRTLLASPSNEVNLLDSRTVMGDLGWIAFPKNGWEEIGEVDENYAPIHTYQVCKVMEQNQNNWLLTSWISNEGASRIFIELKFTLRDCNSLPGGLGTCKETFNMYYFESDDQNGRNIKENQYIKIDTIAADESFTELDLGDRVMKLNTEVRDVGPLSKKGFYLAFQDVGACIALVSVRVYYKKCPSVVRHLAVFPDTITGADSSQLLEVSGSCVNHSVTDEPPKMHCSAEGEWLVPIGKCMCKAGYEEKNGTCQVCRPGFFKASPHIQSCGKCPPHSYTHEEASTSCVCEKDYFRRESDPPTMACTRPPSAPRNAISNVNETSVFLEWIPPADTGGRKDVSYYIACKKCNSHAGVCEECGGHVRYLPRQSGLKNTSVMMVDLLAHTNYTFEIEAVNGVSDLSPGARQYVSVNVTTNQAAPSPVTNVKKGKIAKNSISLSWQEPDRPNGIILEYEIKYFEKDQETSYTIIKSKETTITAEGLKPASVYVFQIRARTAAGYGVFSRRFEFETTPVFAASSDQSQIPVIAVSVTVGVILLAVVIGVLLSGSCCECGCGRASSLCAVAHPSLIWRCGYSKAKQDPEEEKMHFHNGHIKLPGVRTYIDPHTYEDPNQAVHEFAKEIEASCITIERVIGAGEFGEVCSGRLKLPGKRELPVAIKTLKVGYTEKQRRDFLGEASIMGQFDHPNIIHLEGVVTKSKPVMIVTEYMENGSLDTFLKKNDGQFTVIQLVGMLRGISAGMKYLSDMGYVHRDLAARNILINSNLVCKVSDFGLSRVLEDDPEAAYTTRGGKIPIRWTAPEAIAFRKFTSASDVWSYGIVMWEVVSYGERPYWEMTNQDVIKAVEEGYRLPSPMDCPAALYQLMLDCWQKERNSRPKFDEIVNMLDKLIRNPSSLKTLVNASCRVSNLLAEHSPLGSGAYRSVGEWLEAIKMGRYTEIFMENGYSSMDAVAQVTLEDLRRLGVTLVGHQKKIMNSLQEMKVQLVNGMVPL

[5] = biological target: Ephrin type-A receptor 5 (Homo sapiens) (UniProt P54756); conditions: at 10 µM
[6] = biological target: Ephrin type-A receptor 7 (Homo sapiens) (UniProt Q15375); conditions: at 1 µM
Ephrin type-A receptor 7 (Homo sapiens), sequence (Q15375 28-998 limits assumed): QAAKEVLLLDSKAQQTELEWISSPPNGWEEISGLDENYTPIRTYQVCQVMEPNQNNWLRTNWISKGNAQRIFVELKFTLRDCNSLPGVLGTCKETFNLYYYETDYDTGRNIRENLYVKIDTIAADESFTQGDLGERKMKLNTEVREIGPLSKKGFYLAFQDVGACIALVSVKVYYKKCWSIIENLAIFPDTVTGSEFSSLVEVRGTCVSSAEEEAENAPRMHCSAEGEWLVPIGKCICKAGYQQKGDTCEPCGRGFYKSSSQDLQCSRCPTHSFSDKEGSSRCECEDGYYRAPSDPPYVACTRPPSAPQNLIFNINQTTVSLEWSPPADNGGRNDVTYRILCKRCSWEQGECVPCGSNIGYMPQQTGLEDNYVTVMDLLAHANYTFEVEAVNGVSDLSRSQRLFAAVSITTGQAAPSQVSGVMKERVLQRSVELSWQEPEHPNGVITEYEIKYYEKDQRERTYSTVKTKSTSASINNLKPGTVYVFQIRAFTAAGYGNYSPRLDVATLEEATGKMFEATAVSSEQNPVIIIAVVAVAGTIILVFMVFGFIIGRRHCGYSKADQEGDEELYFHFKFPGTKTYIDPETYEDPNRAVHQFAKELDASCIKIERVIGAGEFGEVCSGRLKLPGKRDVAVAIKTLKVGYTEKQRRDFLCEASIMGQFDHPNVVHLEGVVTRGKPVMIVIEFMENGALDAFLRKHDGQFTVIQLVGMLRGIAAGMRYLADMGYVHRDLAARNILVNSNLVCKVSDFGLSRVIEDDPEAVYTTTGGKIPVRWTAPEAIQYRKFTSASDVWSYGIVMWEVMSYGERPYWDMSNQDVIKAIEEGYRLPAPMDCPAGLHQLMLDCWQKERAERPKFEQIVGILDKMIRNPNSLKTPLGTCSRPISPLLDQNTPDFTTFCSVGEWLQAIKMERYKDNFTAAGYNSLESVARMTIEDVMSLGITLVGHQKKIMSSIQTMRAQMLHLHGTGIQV

[7] = biological target: Ephrin type-A receptor 7 (Homo sapiens) (UniProt Q15375); conditions: at 10 µM
[8] = biological target: T2, Ephrin type-A receptor 8 (Homo sapiens) (UniProt P29322); conditions: at 1 µM
T2 sequence (whole entry): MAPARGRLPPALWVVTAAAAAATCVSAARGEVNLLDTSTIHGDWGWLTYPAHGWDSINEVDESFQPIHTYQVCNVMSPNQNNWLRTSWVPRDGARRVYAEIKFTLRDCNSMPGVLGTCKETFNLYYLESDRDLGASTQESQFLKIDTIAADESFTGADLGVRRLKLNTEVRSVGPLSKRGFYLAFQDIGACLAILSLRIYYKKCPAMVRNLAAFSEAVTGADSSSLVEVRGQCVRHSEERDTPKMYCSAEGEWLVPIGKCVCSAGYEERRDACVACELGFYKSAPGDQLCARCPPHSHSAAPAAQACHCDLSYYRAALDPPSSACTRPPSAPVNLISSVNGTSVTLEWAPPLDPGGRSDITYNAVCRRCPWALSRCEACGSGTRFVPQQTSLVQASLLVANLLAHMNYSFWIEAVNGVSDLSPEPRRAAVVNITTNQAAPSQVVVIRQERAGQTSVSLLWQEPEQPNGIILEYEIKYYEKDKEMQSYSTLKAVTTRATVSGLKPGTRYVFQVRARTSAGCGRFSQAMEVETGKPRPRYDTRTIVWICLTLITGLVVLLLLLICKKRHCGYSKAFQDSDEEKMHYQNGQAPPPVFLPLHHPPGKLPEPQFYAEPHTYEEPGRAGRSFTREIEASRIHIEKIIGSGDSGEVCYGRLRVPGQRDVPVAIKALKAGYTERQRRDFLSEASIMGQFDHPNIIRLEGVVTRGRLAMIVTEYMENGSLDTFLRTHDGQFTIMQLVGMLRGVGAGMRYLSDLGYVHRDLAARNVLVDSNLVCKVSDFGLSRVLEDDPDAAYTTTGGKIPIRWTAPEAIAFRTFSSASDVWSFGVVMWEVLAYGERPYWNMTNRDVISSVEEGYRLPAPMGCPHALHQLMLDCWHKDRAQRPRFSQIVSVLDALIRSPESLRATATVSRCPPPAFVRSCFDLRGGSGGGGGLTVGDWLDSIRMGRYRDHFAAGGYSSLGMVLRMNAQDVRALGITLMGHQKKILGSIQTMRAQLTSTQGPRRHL

[9] = biological target: T2, Ephrin type-A receptor 8 (Homo sapiens); conditions: at 10 µM
[10] = biological target: T3, Ephrin type-B receptor 1 (Homo sapiens) (UniProt P54762); conditions: at 1 µM
T3 sequence (whole entry): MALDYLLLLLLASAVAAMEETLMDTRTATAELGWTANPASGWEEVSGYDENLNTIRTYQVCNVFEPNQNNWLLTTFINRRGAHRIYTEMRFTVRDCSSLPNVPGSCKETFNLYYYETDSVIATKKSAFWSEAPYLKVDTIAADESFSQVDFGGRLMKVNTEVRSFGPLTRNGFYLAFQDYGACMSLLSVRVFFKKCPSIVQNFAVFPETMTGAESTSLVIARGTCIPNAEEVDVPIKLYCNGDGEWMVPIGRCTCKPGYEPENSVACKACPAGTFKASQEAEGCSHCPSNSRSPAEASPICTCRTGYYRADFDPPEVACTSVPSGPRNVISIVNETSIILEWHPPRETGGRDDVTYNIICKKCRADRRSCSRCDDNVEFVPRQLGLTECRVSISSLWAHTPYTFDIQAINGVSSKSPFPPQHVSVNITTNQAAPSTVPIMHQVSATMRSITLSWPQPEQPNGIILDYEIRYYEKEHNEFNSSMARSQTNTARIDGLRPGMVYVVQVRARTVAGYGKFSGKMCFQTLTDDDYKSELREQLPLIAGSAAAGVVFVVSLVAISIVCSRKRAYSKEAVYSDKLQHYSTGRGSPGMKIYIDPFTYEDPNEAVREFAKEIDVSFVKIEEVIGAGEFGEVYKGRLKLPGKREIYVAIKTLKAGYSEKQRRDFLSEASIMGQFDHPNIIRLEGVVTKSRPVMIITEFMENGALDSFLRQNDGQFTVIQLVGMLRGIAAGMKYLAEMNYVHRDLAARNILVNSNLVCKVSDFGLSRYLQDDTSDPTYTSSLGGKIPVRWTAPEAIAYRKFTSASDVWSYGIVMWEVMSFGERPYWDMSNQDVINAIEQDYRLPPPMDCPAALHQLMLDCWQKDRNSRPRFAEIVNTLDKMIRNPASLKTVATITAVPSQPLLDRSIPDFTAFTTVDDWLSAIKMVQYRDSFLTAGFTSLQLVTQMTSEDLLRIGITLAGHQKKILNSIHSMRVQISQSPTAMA

Question: What does the source list for Oc1ccc(Nc2nc(-c3ccc(Cl)cc3)cs2)cc1?
Answer: residual activity [1]: 111%; residual activity [2]: 113%; residual activity [3]: 103%; residual activity [4]: 112%; residual activity [5]: 86%; residual activity [6]: 105%; residual activity [7]: 102%; residual activity [8]: 99%; residual activity [9]: 96%; residual activity [10]: 108%
